# Compound activity from PubChem.
# CYP2C19 activ = human CYP2C19 activators, primary screen, biochemical, luminescence | Cytochrome P450 2C19 (Homo sapiens), P33261 | recombinant CYP2C19, luciferin-H EGE luminescence; hits give high values; 0 = fully inhibited enzyme, 1 = untreated enzyme | activation factor at 5 µM | 96,000 tested, under 10 active;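 active means activation factor of at least 2 at 5 µM in the primary screen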
# CYP2C9 inhib = blockers of cytochrome P450 2C9 activity – biochemical, luminescence, ADME assay, primary screen | P11712 | CYP2C9 Supersomes, luciferin-H conversion | 20% of 96,000 active | inhibition, % at 5 µM;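 active means blocking of liver enzyme CYP2C9 beyond about 50% at 5 µM, limit read from the data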
# Target sequence (P11712 whole entry, looked up): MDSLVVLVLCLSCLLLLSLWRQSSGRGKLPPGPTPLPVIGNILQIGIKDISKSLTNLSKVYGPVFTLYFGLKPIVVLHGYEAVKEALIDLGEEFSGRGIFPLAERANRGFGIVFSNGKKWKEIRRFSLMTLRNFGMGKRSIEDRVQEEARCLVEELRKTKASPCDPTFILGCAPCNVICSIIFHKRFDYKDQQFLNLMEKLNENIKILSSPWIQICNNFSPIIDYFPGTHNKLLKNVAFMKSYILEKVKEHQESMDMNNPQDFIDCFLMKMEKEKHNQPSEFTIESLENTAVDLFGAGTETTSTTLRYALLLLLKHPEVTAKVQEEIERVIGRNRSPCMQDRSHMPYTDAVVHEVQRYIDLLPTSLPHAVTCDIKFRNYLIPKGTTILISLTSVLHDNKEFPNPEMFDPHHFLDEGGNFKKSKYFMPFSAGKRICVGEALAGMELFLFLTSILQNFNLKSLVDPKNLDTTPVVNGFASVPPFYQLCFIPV
# E-sel TNF inh = E-selectin induction blockers in HUVEC – imaging, immunofluorescence, high content, primary screen | HUVEC TNFa-induced E-selectin immunofluorescence | inhibition, % at 2 µM | 0.71% of 120,000 active | AID 1246, 2008;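 active means inhibition above the batch mean plus 3 SD, and confirmed as a hit on visual image review, cut at about 43% in these data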
# CYP2C9 act = human CYP2C9 activators, primary screen, biochemical, luminescence; Cytochrome P450 2C9 (Homo sapiens), P11712; recombinant CYP2C9, luciferin-H conversion; hits give high values; factor 1 = untreated enzyme, 0 = blocked; activation factor at 5 µM; 1.4% of 96,000 active;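 active means activation factor of 2 or more for CYP2C9 at a 5 µM dose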
# CYP2C19 inhib = blockers of cytochrome P450 2C19 activity – biochemical, luminescence, ADME assay, primary screen; CYP2C19 Supersomes, luciferin-H EGE luminescence, 30 min; inhibition, % at 5 µM; 21% of 96,000 active; AID 778, 2007;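 active means CYP2C19 inhibition above a set limit at 5 µM in the primary screen, cut at about 50% in these data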
# cytoskel mod = modifiers of F-actin cytoskeleton organization, primary screen, imaging, HUVEC, phalloidin staining, high-content imaging. inhibition, % at 2 µM. HUVEC TNFa F-actin phalloidin imaging. 0.18% of 91,000 active;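 active means inhibition above the batch mean plus 3 SD and confirmed as a hit by visual image inspection, cut at about 30% in these data, passing the limit was not always enough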
# A number is an active result; – = inactive; · = no result given. Hits are enriched below; roughly 22% of the tested compounds scored in any of these assays.
SMILES,CYP2C19 activ,CYP2C9 inhib,E-sel TNF inh,CYP2C9 act,CYP2C19 inhib,cytoskel mod
C=CCn1c(N)c(C(=O)Nc2ccc(C)cc2)sc1=S,–,–,–,–,–,–
CCOC(=O)CNC(=O)CSc1nc(C)cc(C)c1C#N,–,–,–,–,83,–
CC(=O)c1cccc(NC(=O)c2ccc(S(=O)(=O)N3CCCCC3)cc2)c1,–,–,–,–,–,–
CC(CN1CCOCC1)OC(=O)c1cccc(Br)c1 (configuration not stated),–,–,–,–,60,–
COCCNC(=O)c1ccc(CS(=O)(=O)c2ccc(C)cc2)o1,–,–,·,–,–,–
COc1ccc(S(=O)(=O)N(C)CC(=O)Nc2cccc(C(C)=O)c2)cc1Cl,–,–,·,–,93,–
O=C1NCCCC1C(=O)N1CCN(C(=O)C2CCCNC2=O)CC1 (configuration not stated),–,–,·,–,–,·
COc1ccc2c(c1)-c1c(sn(-c3ccc(OC)c(OC)c3)c1=S)C(C)(C)N2,–,59.4,–,–,–,–
FC(F)Oc1ccc(NC(=S)N2CCN(Cc3ccccc3)CC2)cc1,·,·,–,·,·,·
O=c1cc(C(F)F)oc2c1ccc1ccccc12,–,–,93,–,–,·
Cc1ccc(-c2nnc(N3CCN(C(=O)CSc4ncn[nH]4)CC3)c3ccccc23)cc1,–,64,–,–,70,–
Cc1cc(Cl)ccc1OCC(=O)NCC(=O)N/N=C/c1ccco1,·,·,–,·,·,·
Cc1nc2c(-c3ccc(F)cc3)c(C)nn2c(C)c1CCC(=O)N1CCN(c2ccc(F)cc2)CC1,–,67.2,–,–,62.5,–
Cc1nc2c(-c3ccc(F)cc3)c(C)nn2c(C)c1CCC(=O)N1CCOCC1,–,–,·,–,50.8,–
O=C(Nc1ccccc1-c1nnn(CC(=O)N2CCCc3ccccc32)n1)c1ccco1,–,90,–,–,54,–
Cc1ccc(NC(=O)CSc2n[nH]c(-c3ccco3)n2)cc1,·,·,–,·,·,·
N#CC1=C(N)OC2=C(C(=O)CCC2)C1CCc1ccccc1 (configuration not stated),–,92,–,–,94,–
COC(=O)C(C)N1C(=O)S/C(=C/c2cc(C)n(-c3ccccn3)c2C)C1=O (configuration not stated),–,–,–,–,–,–
Nn1cc(-c2ccccc2)nc1SCC(=O)NCCN1C(=O)CSC1=O,–,–,–,–,60,–
Cc1ccccc1NCC(=O)N/N=C\c1ccc2c(c1)OCO2,·,·,–,·,·,·
COC(=O)c1ccccc1NC(=O)CSc1nc(C)cc(C)n1,·,·,–,·,·,·
Cn1c(=O)[nH]c(=O)c2c1nc(N1CCNCC1)n2Cc1cccc2ccccc12,–,–,–,–,–,–
O=C(NCCO)C1(c2ccc(Cl)cc2)CCCC1,–,–,–,–,–,–
CC(NC(=O)COC(=O)Cc1ccsc1)c1ccccc1 (configuration not stated),·,·,–,·,·,·
COc1cc2c(cc1OC)C(C)N(C(=O)C1COc3ccccc3O1)CC2 (configuration not stated),–,57,·,–,80,–
SMILES,CYP2C19 activ,CYP2C9 inhib,E-sel TNF inh,CYP2C9 act,CYP2C19 inhib,cytoskel mod
CC1(c2ccc(Cl)cc2Cl)OCC(Cn2ccnc2)O1 (configuration not stated),–,83,–,–,99,–
Cc1cccc(CSc2nc3sc(C)c(C)c3c(=O)n2Cc2ccco2)c1,–,84,–,–,–,–
Cc1ccc(S(=O)(=O)N/N=C/c2cc(Br)c(C)o2)cc1,–,97,–,–,–,–
Cc1cc(C(=O)CSc2nc3ccc(Cl)cc3[nH]2)c(C)n1CC1CCCO1 (configuration not stated),–,91.7,–,–,96.0,–
Clc1ccccc1Cn1nnc2c(N3CCOCC3)nc(C3CC3)nc21,–,–,–,–,–,–
COc1ccc(F)cc1S(=O)(=O)N1CCCN(S(=O)(=O)c2cc(F)ccc2OC)CC1,–,–,–,–,99.4,–
CCOC(=O)C1CN(S(=O)(=O)c2cccc(C(F)(F)F)c2)c2cc(CC(=O)OC)ccc2O1 (configuration not stated),–,60,–,–,79,–
O=C1CCC(=O)N1OCCCOc1ccccc1,–,–,–,–,–,–
O=C(COc1ccc(/C=N/NS(=O)(=O)c2ccccc2)cc1)Nc1cccc(Cl)c1,–,–,–,–,–,–
O=C(c1ccc(Cl)cc1)C(Cn1cncn1)C(Sc1ccccc1)c1ccccc1 (configuration not stated),–,100,–,–,98,–
Nc1ccc2c(c1)C(=O)N(CCCC(=O)O)C2=O,–,–,–,–,–,–
COC(=O)c1ccccc1NC(=O)C1CCCN(c2nnc(-n3cccc3)s2)C1 (configuration not stated),–,–,–,–,–,·
CCOC(=O)N1CCN(CCC(=O)Nc2ccc(OC(F)(F)F)cc2)CC1,·,·,–,·,·,–
CC1CCN(S(=O)(=O)c2ccc(NC(=O)CSc3ncccc3C(=O)O)cc2)CC1,–,–,62,–,–,·
CCOC(=O)C1=C(C)OC(N)=C(C#N)C1c1cc(F)ccc1F (configuration not stated),–,–,–,–,83.1,·
Cc1nn(C)c(C)c1S(=O)(=O)N1CCC(C(=O)NC2CCCCC2)CC1,–,–,·,–,–,–
CCOc1ccc(Nc2ncnc3c2cnn3Cc2ccccc2)cc1,–,–,·,–,–,–
CCOc1ccc(NS(=O)(=O)c2ccc(NC(=S)NC(=O)CC(C)C)cc2)cc1,–,99,–,–,90,–
CCC(C)(C)NC(=O)CN(C(=O)CCC(=O)Nc1ccccn1)c1ccc(F)c(Cl)c1,–,75,–,–,85,–
COc1ccc(-c2cc(C(F)(F)F)nc(SCC(=O)Nc3sc4c(c3C#N)CCC4)n2)cc1,–,68,·,–,–,·
C=C(C)c1cccc(C(C)(C)NC(=O)Nc2ccc(Cl)cn2)c1,·,·,–,·,·,·
O=C(Cc1n[nH]c(=O)c2ccccc12)OCC(=O)c1ccc2c(c1)OCCO2,–,65.5,–,–,–,–
O=C(CN1CCOCC1)NCc1ccccc1,–,–,–,–,–,–
Cc1noc(C)c1COC(=O)c1ccccc1NC(=O)Cc1ccccc1,–,97.5,–,–,99.0,–
CCOC(=O)C1CCCN(S(=O)(=O)c2cccc3cccnc23)C1 (configuration not stated),–,–,–,4.5,81,–
O=C(O)C1CCCCC1C(=O)NCCc1ccccc1 (configuration not stated),–,–,–,–,–,–
CCOc1cccc(-c2nnc3sc(-c4cc(OC)c(OC)cc4OC)nn23)c1,–,–,·,–,–,·
